From PubChem BioAssay (NCI) come the findings set out here.

The nature of assay [1]: NCI Yeast Anticancer Drug Screen. Data for the rad50 strain (AID 155).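 Also: 0% = growth of vehicle-only cultures of the same strain.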 The conditions noted are these: S. cerevisiae rad50 strain growth inhibition, stronger effect = higher value. The method, boiled down:
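Compounds were tested on a yeast strain with an engineered DNA damage repair alteration; the reported value is growth inhibition normalised to vehicle treatment.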

Assay [2] in a line: NCI Yeast Anticancer Drug Screen. Data for the mec2-1 strain (AID 157). The note with it: S. cerevisiae mec2-1 strain, stronger effect = higher value. The method, boiled down: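 Using mec2-1 yeast: add compound, measure growth, express inhibition versus vehicle-treated cultures.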
The nature of assay [3]: NCI Yeast Anticancer Drug Screen. Data for the sgs1 mgt1 strain (AID 161).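 Also: 0% = growth of cultures given vehicle only.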 The conditions noted are these: S. cerevisiae sgs1 mgt1 strain, stronger effect = higher value. The method, boiled down: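 Growth of a repair-deficient yeast mutant was monitored after compound treatment and expressed as inhibition relative to vehicle-treated cultures.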
A short description of assay [4]: NCI Yeast Anticancer Drug Screen. Data for the cln2 rad14 strain (AID 165).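 Also: 0% = growth equal to vehicle treated cultures.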 The note with it: S. cerevisiae cln2 rad14 strain, stronger effect = higher value. The method, boiled down: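 Yeast strain cln2 rad14, bearing defects in cell cycle control and DNA repair, serves as the test system; values reflect growth inhibition compared with vehicle.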
The nature of assay [5]: NCI Yeast Anticancer Drug Screen. Data for the bub3 strain (AID 167). The note with it: S. cerevisiae bub3 mutant strain, stronger effect = higher value. The method, boiled down:
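Growth of a checkpoint-deficient yeast mutant is measured after compound exposure. Values represent inhibition relative to vehicle.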

The nature of assay [6]: NCI Yeast Anticancer Drug Screen. Data for the mlh1 rad18 strain (AID 175). The note with it: S. cerevisiae mlh1 rad18 strain growth inhibition, stronger effect = higher value. A digest of the protocol:
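Steps: expose repair-defective yeast to compound; measure growth; express inhibition against vehicle-treated controls.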

The mark [7] stands for this setting: at 5.0 µM (retest, dose inferred, filed as 0.5).
[8] abbreviates: at 50.0 µM (retest, dose inferred, filed as 5.0).

Each structure is given as a SMILES string. About 79,000 compounds went through this panel and 15% of them were active in at least one assay; those are over-represented in the sample as a whole. Values without a mark were called inactive. Activity calls are given as the source filed them. Rule as the data show it: active = growth inhibition above about 70%; inactive = the rest.

For `O=C(/C=C/c1cccc2ccccc12)c1cccc([N+](=O)[O-])c1`, the growth inhibition in assay [1] (setting [7]) was 11%; in assay [1] (setting [8]), -10%; in assay [1] (at 50.0 µM), 12.3%; in assay [2] (setting [7]) it was -25%; in assay [2] (setting [8]), -15%; in assay [2] (at 50.0 µM) it was -4.05%. Moreover, the growth inhibition in assay [3] (setting [7]) was -2%; in assay [3] (setting [8]) it was 2%; in assay [3] (at 50.0 µM), 14.3%; in assay [4] (setting [7]), 7%; in assay [4] (setting [8]) it was 5%; in assay [4] (at 50.0 µM), 0%. Further, the growth inhibition in assay [5] (setting [7]) was -8%; in assay [5] (setting [8]), -12%; in assay [5] (at 50.0 µM), -5.2%; in assay [6] (setting [7]), -12%; in assay [6] (setting [8]) it was -51%; in assay [6] (at 50.0 µM), -5.35%.
On to `CC(=O)OC(C#N)CC(C)(C)/[N+]([O-])=[N+](\[O-])C(C)(C)CC(C#N)OC(C)=O` (stereo not given), for which the growth inhibition was 6% in assay [1] (setting [7]); 44% in assay [1] (setting [8]); 23.9% in assay [1] (at 50.0 µM); 1% in assay [2] (setting [7]); 46% in assay [2] (setting [8]); 43.5% in assay [2] (at 50.0 µM). The growth inhibition in assay [3] (setting [7]) is 8%; in assay [3] (setting [8]) it was 97% (active); in assay [3] (at 50.0 µM), 77.3% (active); in assay [4] (setting [7]) it was 14%; in assay [4] (setting [8]) it was 61%; in assay [4] (at 50.0 µM) it was 3.2%. For the same compound, the growth inhibition in assay [5] (setting [7]) is 3%; in assay [5] (setting [8]) it was 79% (active); in assay [5] (at 50.0 µM), 68.1%; in assay [6] (setting [7]), 11%; in assay [6] (setting [8]), 80% (active); in assay [6] (at 50.0 µM), 80% (active).
`CCCCCc1cccc(CC(=O)OCC)n1`: the growth inhibition in assay [1] (setting [7]) is -161%; in assay [1] (setting [8]), -149%; in assay [1] (at 50.0 µM), -14.7%; in assay [2] (setting [7]), -50%; in assay [2] (setting [8]), -57%; in assay [2] (at 50.0 µM) it was -15.3%. The growth inhibition is -66% in assay [3] (setting [7]); -69% in assay [3] (setting [8]); -12.7% in assay [3] (at 50.0 µM); -58% in assay [4] (setting [7]); -80% in assay [4] (setting [8]); 26.9% in assay [4] (at 50.0 µM). The growth inhibition in assay [5] (setting [7]) is -66%; in assay [5] (setting [8]) it was -42%; in assay [5] (at 50.0 µM) it was -12.3%; in assay [6] (setting [7]), -127%; in assay [6] (setting [8]), -132%; in assay [6] (at 50.0 µM), -6.15%.
Take `CC(C)(c1ccc(OC#N)cc1)c1ccc(OC#N)cc1`: the growth inhibition in assay [1] (setting [7]) is 21%; in assay [1] (setting [8]), 78% (active); in assay [1] (at 50.0 µM), 66%; in assay [2] (setting [7]), -23%; in assay [2] (setting [8]), 87% (active); in assay [2] (at 50.0 µM), 53.4%. Besides, the growth inhibition was 4% in assay [3] (setting [7]); 40% in assay [3] (setting [8]); 79.5% (active) in assay [3] (at 50.0 µM); 23% in assay [4] (setting [7]); 88% (active) in assay [4] (setting [8]); 61.4% in assay [4] (at 50.0 µM). In addition, the growth inhibition in assay [5] (setting [7]) was 1%; in assay [5] (setting [8]), 95% (active); in assay [5] (at 50.0 µM), 25%; in assay [6] (setting [7]), -14%; in assay [6] (setting [8]), 59%; in assay [6] (at 50.0 µM), 47%.
Take `CCCC(=O)N(C(=O)CCC)C1=C(Cl)C(=O)c2ccccc2C1=O`: the growth inhibition in assay [1] (setting [7]) was 55%; in assay [1] (setting [8]), 64%; in assay [1] (at 50.0 µM), 29.9%; in assay [2] (setting [7]), 95% (active); in assay [2] (setting [8]), 95% (active); in assay [2] (at 50.0 µM) it was 83.1% (active). Moreover, the growth inhibition in assay [3] (setting [7]) was 56%; in assay [3] (setting [8]) it was 72% (active); in assay [3] (at 50.0 µM), 75.1% (active); in assay [4] (setting [7]) it was 33%; in assay [4] (setting [8]), 65%; in assay [4] (at 50.0 µM), 74.2% (active). The growth inhibition is 91% (active) in assay [5] (setting [7]); 98% (active) in assay [5] (setting [8]); 87.4% (active) in assay [5] (at 50.0 µM); 48% in assay [6] (setting [7]); 64% in assay [6] (setting [8]); 86.6% (active) in assay [6] (at 50.0 µM).
Regarding `COc1ccc(NC(=S)N/N=C/c2cccc(C)n2)cc1`, the growth inhibition in assay [1] (setting [7]) is 8%; in assay [1] (setting [8]), 98% (active); in assay [1] (at 50.0 µM), 67.4%; in assay [2] (setting [7]) it was 0%; in assay [2] (setting [8]) it was 94% (active); in assay [2] (at 50.0 µM), 82.5% (active). Further, the growth inhibition in assay [3] (setting [7]) is 13%; in assay [3] (setting [8]), 90% (active); in assay [3] (at 50.0 µM), 86.5% (active); in assay [4] (setting [7]), 23%; in assay [4] (setting [8]), 88% (active); in assay [4] (at 50.0 µM), 83.3% (active). The growth inhibition is -22% in assay [5] (setting [7]); 85% (active) in assay [5] (setting [8]); 85.9% (active) in assay [5] (at 50.0 µM); 10% in assay [6] (setting [7]); 95% (active) in assay [6] (setting [8]); 89.4% (active) in assay [6] (at 50.0 µM).
As to `O=C(O)c1ccc2ccccc2c1C(=O)c1cccc2ccccc12`, the growth inhibition in assay [1] (setting [7]) was 12%; in assay [1] (setting [8]), 12%; in assay [1] (at 50.0 µM), 86.8% (active); in assay [2] (setting [7]), 1%; in assay [2] (setting [8]), 8%; in assay [2] (at 50.0 µM) it was 83.5% (active). In addition, the growth inhibition in assay [3] (setting [7]) was 0%; in assay [3] (setting [8]), 21%; in assay [3] (at 50.0 µM), 90.4% (active); in assay [4] (setting [7]) it was 7%; in assay [4] (setting [8]) it was 9%; in assay [4] (at 50.0 µM) it was 92.1% (active). For the same compound, the growth inhibition in assay [5] (setting [7]) is 0%; in assay [5] (setting [8]) it was 3%; in assay [5] (at 50.0 µM) it was 83.2% (active); in assay [6] (setting [7]) it was -5%; in assay [6] (setting [8]), 15%; in assay [6] (at 50.0 µM), 92.2% (active).
Regarding `COc1ccc(N=NN(C)C)cc1`, the growth inhibition in assay [1] (setting [7]) was -13%; in assay [1] (setting [8]), 65%; in assay [1] (at 50.0 µM), 97% (active); in assay [2] (setting [7]), 13%; in assay [2] (setting [8]), 28%; in assay [2] (at 50.0 µM), 70.3% (active). In addition, the growth inhibition in assay [3] (setting [7]) is -7%; in assay [3] (setting [8]), 35%; in assay [3] (at 50.0 µM), 83.7% (active); in assay [4] (setting [7]), -42%; in assay [4] (setting [8]), 26%; in assay [4] (at 50.0 µM), 76.5% (active). Moreover, the growth inhibition in assay [5] (setting [7]) was -12%; in assay [5] (setting [8]), 50%; in assay [5] (at 50.0 µM), 72% (active); in assay [6] (setting [7]), 17%; in assay [6] (setting [8]) it was 92% (active); in assay [6] (at 50.0 µM) it was 94.6% (active).
Take `Cc1ccccc1NC(=S)N/N=C(/c1ccccc1)c1ccccn1`: the growth inhibition was 5% in assay [1] (setting [7]); 94% (active) in assay [1] (setting [8]); 53.9% in assay [1] (at 50.0 µM); -17% in assay [2] (setting [7]); 92% (active) in assay [2] (setting [8]); 61% in assay [2] (at 50.0 µM). The growth inhibition in assay [3] (setting [7]) is 26%; in assay [3] (setting [8]), 92% (active); in assay [3] (at 50.0 µM), 69.7%; in assay [4] (setting [7]), -38%; in assay [4] (setting [8]), 91% (active); in assay [4] (at 50.0 µM), 68.4%. The growth inhibition in assay [5] (setting [7]) was -47%; in assay [5] (setting [8]), 92% (active); in assay [5] (at 50.0 µM) it was 76.3% (active); in assay [6] (setting [7]) it was 26%; in assay [6] (setting [8]) it was 92% (active); in assay [6] (at 50.0 µM), 75.4% (active).
Regarding `COc1cccc(C=Nc2ccc(I)cc2)c1O.COc1cccc(C=Nc2ccc(I)cc2)c1O.[Co]`, the growth inhibition was 15% in assay [1] (setting [7]); 56% in assay [1] (setting [8]); 29.4% in assay [1] (at 50.0 µM); 11% in assay [2] (setting [7]); 25% in assay [2] (setting [8]); 11.7% in assay [2] (at 50.0 µM). Moreover, the growth inhibition in assay [3] (setting [7]) is 12%; in assay [3] (setting [8]), 31%; in assay [3] (at 50.0 µM), 30.2%; in assay [4] (setting [7]) it was 10%; in assay [4] (setting [8]), 19%; in assay [4] (at 50.0 µM), 21%. Further, the growth inhibition was 10% in assay [5] (setting [7]); 9% in assay [5] (setting [8]); 52.1% in assay [5] (at 50.0 µM); 13% in assay [6] (setting [7]); 37% in assay [6] (setting [8]); 19.2% in assay [6] (at 50.0 µM).
